Only some compounds are listed: those with a hit (about 22% of all), similar ones and a draw of the others.
CYP2C19 activ = cytochrome P450 2C19 (human) activation; P33261; 96,000 tested, under 10 active; activation factor at 5 µM; recombinant CYP2C19, luciferin-H EGE luminescence; active compounds read high; 0 = fully inhibited enzyme, 1 = untreated enzyme;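 active means activation factor of at least 2 at 5 µM in the primary screen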
Target sequence (P33261 whole entry, looked up): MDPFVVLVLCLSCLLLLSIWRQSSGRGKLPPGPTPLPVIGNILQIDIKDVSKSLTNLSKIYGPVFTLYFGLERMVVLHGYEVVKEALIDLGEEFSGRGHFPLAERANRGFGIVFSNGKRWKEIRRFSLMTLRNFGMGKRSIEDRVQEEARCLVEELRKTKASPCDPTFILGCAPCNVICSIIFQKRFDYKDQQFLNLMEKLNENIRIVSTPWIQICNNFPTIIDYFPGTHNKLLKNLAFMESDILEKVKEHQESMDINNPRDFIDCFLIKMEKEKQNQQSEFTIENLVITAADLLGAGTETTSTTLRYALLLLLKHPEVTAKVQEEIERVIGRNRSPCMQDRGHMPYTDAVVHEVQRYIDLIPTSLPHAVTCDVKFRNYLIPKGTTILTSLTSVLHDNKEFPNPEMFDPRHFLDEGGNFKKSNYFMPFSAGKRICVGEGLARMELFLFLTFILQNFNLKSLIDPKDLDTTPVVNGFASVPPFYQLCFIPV
CYP2C9 inh = inhibitors of human CYP2C9 | inhibition, % at 5 µM | P11712 | 20% of 96,000 active | CYP2C9 Supersomes, luciferin-H conversion, luminescence;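 active means blocking of liver enzyme CYP2C9 beyond about 50% at 5 µM, limit read from the data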
CYP2C19 inhib = inhibitors of human CYP2C19 | 21% of 96,000 active | inhibition, % at 5 µM | AID 778 | CYP2C19 Supersomes, luciferin-H EGE luminescence, 30 min;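 active means CYP2C19 inhibition above a set limit at 5 µM in the primary screen, cut at about 50% in these data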
CYP2C9 activ = activators of human CYP2C9 | P11712 | recombinant CYP2C9, luciferin-H conversion, luminescence; active compounds read high; factor 1 = untreated enzyme, 0 = blocked | activation factor at 5 µM | 1.4% of 96,000 active | AID 1024;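 active means activation factor of 2 or more for CYP2C9 at a 5 µM dose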
cytoskel mod = cytoskeleton assembly modification | HUVEC TNFa F-actin phalloidin imaging, high content | inhibition, % at 2 µM | 0.18% of 91,000 active;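 active means inhibition above the batch mean plus 3 SD and confirmed as a hit by visual image inspection, cut at about 30% in these data, passing the limit was not always enough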
E-sel TNF inh = TNF alpha driven E-selectin expression inhibition; HUVEC TNFa-induced E-selectin immunofluorescence, high content; inhibition, % at 2 µM; 0.71% of 120,000 active;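 active means inhibition above the batch mean plus 3 SD, and confirmed as a hit on visual image review, cut at about 43% in these data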
Hits are given with their value; i = inactive; nt = not tested or not shown.

SMILES	CYP2C19 activ	CYP2C9 inh	CYP2C19 inhib	CYP2C9 activ	cytoskel mod	E-sel TNF inh
O=S(=O)(c1ccc2c(c1)OCCO2)N1CCN(c2cccc(Cl)c2)CC1	i	57.9	88.9	i	i	i
O=C(c1ccccc1)c1nn(-c2ccccc2)c(=O)cc1C(F)(F)F	i	i	i	i	i	i
COc1cc(S(=O)(=O)N2CCN(C)CC2)ccc1Cl	nt	nt	nt	nt	i	i
O=C(Cn1nnc(-c2ccncc2)n1)Nc1ccc2c(c1)CCC2	i	75	91	i	i	i
O=C1CC(/C=C/c2ccco2)=Nc2ccccc2N1	i	i	i	i	nt	nt
CC(=O)N1CCN(c2ccc([N+](=O)[O-])cc2)CC1	nt	nt	nt	nt	nt	i
Clc1c(CSc2nc3ccccc3o2)nc2ccccn12	i	i	98	i	i	i
Cc1ccc(S(=O)(=O)Nc2cc(-c3nn(C)c(=O)c4ccccc34)ccc2N2CCOCC2)cc1	i	94	93	i	i	i
Cc1ccc(NC(=O)CC(C(=O)O)c2ccccc2)cc1 (stereo not drawn)	nt	nt	nt	nt	nt	i
S=c1[nH]nc(-c2ccco2)n1Cc1ccccc1	i	50	i	i	i	i
Cc1ccccc1OCC(=O)N(Cc1cccs1)C1CCS(=O)(=O)C1 (stereo not drawn)	i	i	i	i	i	i
CCOc1ccc(-n2c(C)nc3cc(C(=O)NCCCN4CCOCC4)ccc32)cc1	i	i	i	i	i	nt
Cc1ccc(C)c(NC(=S)NC(NC(=O)N(C)C)C(Cl)(Cl)Cl)c1 (stereo not drawn)	i	78	70	i	i	i
CN1c2ccsc2C(O)=C(C(=S)Nc2ccc(F)c(Cl)c2)S1(=O)=O	i	84	i	i	i	i
C=CCn1c(C)cc(C(=O)CSc2nc3ccccc3c(=O)[nH]2)c1C	i	i	i	i	i	i
COC(=O)c1ccccc1NC(=O)C(C)Oc1ccccc1 (stereo not drawn)	nt	nt	nt	nt	i	i
CCOC(=O)N1CCN(c2c(NCc3ccc(Cl)cc3)c(=O)c2=O)CC1	i	64	i	i	i	i
CC(C(=O)Nc1ccccc1Sc1ccccc1)N(c1ccccc1)S(C)(=O)=O (stereo not drawn)	i	54	i	i	i	i
O=C(CN1CCN(c2ncccn2)CC1)NCc1ccccc1	i	92	61	i	i	i
CCn1c(=O)n(CC)c2cc(S(=O)(=O)N3CCOCC3)ccc21	i	i	i	i	i	i
CCC1Oc2ccc(C)cc2N(CC(=O)NCCc2ccc(OC)c(OC)c2)C1=O (stereo not drawn)	nt	nt	nt	nt	i	i
CCC(=S)/C=C1\Sc2ccc3ccccc3c2N1CCCS(=O)(=O)O	i	i	i	i	i	i
CN(CC(=O)NC1CCCCC1)S(=O)(=O)c1ccc(Cl)cc1	i	i	i	i	i	i
O=S(=O)(Cc1ccccc1Cl)N1CCCCC1	i	i	60	i	i	nt
COc1ccc2c(c1)nc(SCC(=O)c1ccc(Br)s1)n2C	i	51	72	i	i	nt
SMILES	CYP2C19 activ	CYP2C9 inh	CYP2C19 inhib	CYP2C9 activ	cytoskel mod	E-sel TNF inh
CC(=O)NCCC(=O)Nc1ccc(C)c(F)c1	i	i	i	i	i	i
COc1cc(-c2nc3n(n2)C(c2ccc(F)cc2)C2=C(CCCC2=O)N3)cc(OC)c1OC (stereo not drawn)	i	i	i	i	i	nt
O=C(c1ccccc1C(F)(F)F)N1CCN(S(=O)(=O)c2ccccc2)CC1	i	i	87	i	i	i
CC(C)N1CC(O)=C(c2ccccc2)C1=N	i	i	i	i	nt	i
CCOC(=O)c1cn(CC)c2ccc(Br)cc2c1=O	i	i	i	2	i	nt
Cc1noc(C)c1C(=O)Nc1nc(-c2ccccc2Cl)cs1	nt	nt	nt	nt	nt	i
c1coc(C2Nc3cccc4cccc(c34)N2)c1	i	54	59	i	i	nt
Cc1ccc(S(=O)(=O)N2CCN(C(=O)c3cccs3)CC2)cc1C	nt	nt	nt	nt	nt	i
CC1(C)CC2CC(C)(CN2S(=O)(=O)c2ccc(C(=O)Nc3ccc(Cl)c(S(=O)(=O)N4CCOCC4)c3)cc2)C1 (stereo not drawn)	i	62	i	i	i	i
Cc1noc(C)c1CCC(=O)N1CCCC(CCC(=O)NCc2ccccc2F)C1 (stereo not drawn)	nt	nt	nt	nt	nt	i
COc1cccc(NC(=O)C2CC(=O)N(C)C(=Nc3cccc(F)c3)S2)c1 (stereo not drawn)	i	i	i	i	i	nt
COC(=O)CNc1nc(-c2cccnc2)nc2ccccc12	i	56	i	i	nt	nt
COc1ccc(CCNC(=O)COC(=O)c2cnc(C)cn2)cc1OC	i	i	i	i	i	i
O=C(CNC(=O)c1cccs1)NCCN1CCN(c2ccccc2F)CC1	i	i	i	i	nt	i
O=C(CSc1nc2ccccc2c(=O)[nH]1)Nc1ccc(S(=O)(=O)N2CCCC2)cc1	i	96	i	i	i	i

Assay outcomes from PubChem.
